The full ranking holds about 2,900 compounds; the median of “NF-kB SEAP reporter activity, fold change vs agonist alone” is about 0.99, and the highest 2% start at about 2.6. The full list was thinned out, with the highest values kept by preference.
How the values were obtained:
RAW-Dual [1] = experiment: NF-kB SEAP reporter activity, fold change vs agonist alone; cytotoxicity flag (confluency mask): not cytotoxic; higher = enhanced NF-kB activity
How it was run: (§1)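 Library stock was pin-tooled at 50 nL into 384-well plates of RAW-Dual macrophages (50,000 cells/well, DMEM), followed 1 h later by a PRR agonist, and the cells were kept at 37 °C, 5% CO2. Supernatant collected after 20 hours was read for IRF by QuantiLuc luminescence and for NF-κB by QuantiBlue absorbance at 620 nm. Reporter activity is fold change over agonist-alone wells, and a well counted as cytotoxic when its IncuCyte confluency was below 70% of agonist controls in both mask sets.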

RAW-Dual [2] = experiment: NF-kB SEAP reporter activity, fold change vs agonist alone; higher = enhanced NF-kB activity
How it was run: as §1

RAW-Dual [3] = experiment: NF-kB SEAP reporter activity, fold change vs agonist alone; cytotoxicity flag (confluency mask): cytotoxic (confluency <70% of control); higher = enhanced NF-kB activity
How it was run: as §1

[4] = agonist: ODN 1826 (TLR9) 0.5 ug/mL
[5] = agonist: Pam2CSK4 (TLR2/6) 0.1 ug/mL
[6] = agonist: Pam3CSK4 (TLR2/1) 0.1 ug/mL
[7] = library stock concentration (final ~1000-fold dilution): 10 mM, cytotoxicity flag (confluency mask): not cytotoxic, agonist: MPLA (TLR4) […]
[8] = library stock concentration (final ~1000-fold dilution): 10 mM, cytotoxicity flag (confluency mask): not cytotoxic, agonist: Imiquimod (TLR7) […]

CC1OC(OC2C(O)C(OCCc3ccc(O)c(O)c3)OC(CO)C2OC(=O)/C=C/c2ccc(O)c(O)c2)C(O)C(O)C1O (configuration not stated) (library stock concentration (final ~1000-fold dilution): 10 mM) was tested, and the “NF-kB SEAP reporter activity” value (RAW-Dual [1]; agonist: LPS (TLR4) 0.1 ug/mL) was 1.21, the “NF-kB SEAP reporter activity” value (RAW-Dual [1]; [4]) was 1.05 and the “NF-kB SEAP reporter activity” value (RAW-Dual [1]; [5]) was 1.03. For the same compound, the “NF-kB SEAP reporter activity” value (RAW-Dual [1]; [6]) was 1.11.
For CC1OC(OC2C(O)C(OCCc3ccc(O)c(O)c3)OC(CO)C2OC(=O)/C=C/c2ccc(O)c(O)c2)C(O)C(O)C1O (configuration not stated), the “NF-kB SEAP reporter activity” value (RAW-Dual [2]; [7]) was 1.02.
For CN1CCCN=C1/C=C/c1cccc(O)c1.O=C(O)c1cc2ccccc2c(Cc2c(O)c(C(=O)O)cc3ccccc23)c1O (library stock concentration (final ~1000-fold dilution): 10 mM), the “NF-kB SEAP reporter activity” value (RAW-Dual [1]; agonist: LPS (TLR4) 0.1 ug/mL) was 0.973, the “NF-kB SEAP reporter activity” value (RAW-Dual [1]; [4]) was 0.993 and the “NF-kB SEAP reporter activity” value (RAW-Dual [1]; [5]) was 1.01. The “NF-kB SEAP reporter activity” value (RAW-Dual [1]; [6]) was 0.594.
With CN1CCCN=C1/C=C/c1cccc(O)c1.O=C(O)c1cc2ccccc2c(Cc2c(O)c(C(=O)O)cc3ccccc23)c1O the “NF-kB SEAP reporter activity” value (RAW-Dual [2]; [8]) was 0.944 and the “NF-kB SEAP reporter activity” value (RAW-Dual [2]; [7]) was 1.12.
With CC(C)N1CCN(Cc2cnc(-c3cc(-c4cccc5[nH]ccc45)cc4[nH]ncc34)o2)CC1 (library stock concentration (final ~1000-fold dilution): 10 mM) the “NF-kB SEAP reporter activity” value (RAW-Dual [1]; agonist: LPS (TLR4) 0.1 ug/mL) was 4.66, the “NF-kB SEAP reporter activity” value (RAW-Dual [1]; [4]) was 0.196 and the “NF-kB SEAP reporter activity” value (RAW-Dual [1]; [5]) was 0.982. The “NF-kB SEAP reporter activity” value (RAW-Dual [1]; [6]) was 1.86.
With CC(C)N1CCN(Cc2cnc(-c3cc(-c4cccc5[nH]ccc45)cc4[nH]ncc34)o2)CC1 the “NF-kB SEAP reporter activity” value (RAW-Dual [2]; [8]) was 0.519 and the “NF-kB SEAP reporter activity” value (RAW-Dual [2]; [7]) was 1.83.
In the case of C[N+]1(C)CCC[C@H]1C(=O)O (library stock concentration (final ~1000-fold dilution): 10 mM), the “NF-kB SEAP reporter activity” value (RAW-Dual [1]; agonist: LPS (TLR4) 0.1 ug/mL) is reported as 1.08, the “NF-kB SEAP reporter activity” value (RAW-Dual [1]; [4]) is reported as 1.08 and the “NF-kB SEAP reporter activity” value (RAW-Dual [1]; [5]) is reported as 1.16. For the same compound, the “NF-kB SEAP reporter activity” value (RAW-Dual [1]; [6]) was 1.08.
In the case of C[N+]1(C)CCC[C@H]1C(=O)O, the “NF-kB SEAP reporter activity” value (RAW-Dual [2]; [8]) is reported as 0.952 and the “NF-kB SEAP reporter activity” value (RAW-Dual [2]; [7]) is reported as 0.985.
With CCCC(NC(=O)/C(C#N)=C/c1cccc(Br)n1)c1ccccc1 (configuration not stated) the “NF-kB SEAP reporter activity” value (RAW-Dual [2]; [8]) was 0.971 and the “NF-kB SEAP reporter activity” value (RAW-Dual [2]; [7]) was 0.962.
For CCCC(NC(=O)/C(C#N)=C/c1cccc(Br)n1)c1ccccc1 (configuration not stated) (library stock concentration (final ~1000-fold dilution): 10 mM), the “NF-kB SEAP reporter activity” value (RAW-Dual [1]; agonist: LPS (TLR4) 0.1 ug/mL) was 0.416, the “NF-kB SEAP reporter activity” value (RAW-Dual [1]; [4]) was 0.925 and the “NF-kB SEAP reporter activity” value (RAW-Dual [1]; [5]) was 0.387. For the same compound, the “NF-kB SEAP reporter activity” value (RAW-Dual [1]; [6]) was 0.838.
With Cc1[nH]c2ccccc2c1C1=C(NCCc2ccc(F)cc2)C(=O)N(C)C1=O the “NF-kB SEAP reporter activity” value (RAW-Dual [2]; [8]) was 1.01 and the “NF-kB SEAP reporter activity” value (RAW-Dual [2]; [7]) was 1.28.
With Cc1[nH]c2ccccc2c1CCNC(=O)c1cccs1 (library stock concentration (final ~1000-fold dilution): 10 mM) the “NF-kB SEAP reporter activity” value (RAW-Dual [1]; agonist: LPS (TLR4) 0.1 ug/mL) was 1, the “NF-kB SEAP reporter activity” value (RAW-Dual [1]; [4]) was 1.06 and the “NF-kB SEAP reporter activity” value (RAW-Dual [1]; [5]) was 1.12. The “NF-kB SEAP reporter activity” value (RAW-Dual [1]; [6]) was 0.991.
Cc1[nH]c2ccccc2c1CCNCc1ccc(/C=C/C(=O)NO)cc1 was tested, and the “NF-kB SEAP reporter activity” value (RAW-Dual [2]; library stock concentration (final ~1000-fold dilution): 10 mM, cytotoxicity flag (confluency mask): cytotoxic (confluency <70% of control), agonist: Imiquimod (TLR7) […]) was 2.51 and the “NF-kB SEAP reporter activity” value (RAW-Dual [2]; library stock concentration (final ~1000-fold dilution): 10 mM, cytotoxicity flag (confluency mask): cytotoxic (confluency <70% of control), agonist: MPLA (TLR4) […]) was 2.63.
With Cc1[nH]c2ccccc2c1C1=C(NCCc2ccc(F)cc2)C(=O)N(C)C1=O (library stock concentration (final ~1000-fold dilution): 10 mM) the “NF-kB SEAP reporter activity” value (RAW-Dual [1]; agonist: LPS (TLR4) 0.1 ug/mL) was 1.23, the “NF-kB SEAP reporter activity” value (RAW-Dual [1]; [4]) was 0.588 and the “NF-kB SEAP reporter activity” value (RAW-Dual [1]; [5]) was 0.531. The “NF-kB SEAP reporter activity” value (RAW-Dual [1]; [6]) was 0.337.
Cc1[nH]c2ccccc2c1CCNC(=O)c1cccs1 was tested, and the “NF-kB SEAP reporter activity” value (RAW-Dual [2]; [8]) was 1.06 and the “NF-kB SEAP reporter activity” value (RAW-Dual [2]; [7]) was 1.11.
With Cc1[nH]c2ccccc2c1CCNCc1ccc(/C=C/C(=O)NO)cc1 (library stock concentration (final ~1000-fold dilution): 10 mM) the “NF-kB SEAP reporter activity” value (RAW-Dual [3]; agonist: LPS (TLR4) 0.1 ug/mL) was 4.6, the “NF-kB SEAP reporter activity” value (RAW-Dual [3]; [4]) was 0.219 and the “NF-kB SEAP reporter activity” value (RAW-Dual [3]; [5]) was 0.886. For the same compound, the “NF-kB SEAP reporter activity” value (RAW-Dual [3]; [6]) was 1.47.
O=c1oc2cc(O)ccc2c2ccc(O)cc12 (library stock concentration (final ~1000-fold dilution): 10 mM) was tested, and the “NF-kB SEAP reporter activity” value (RAW-Dual [1]; agonist: LPS (TLR4) 0.1 ug/mL) was 1.08, the “NF-kB SEAP reporter activity” value (RAW-Dual [1]; [4]) was 0.575 and the “NF-kB SEAP reporter activity” value (RAW-Dual [1]; [5]) was 0.257. For the same compound, the “NF-kB SEAP reporter activity” value (RAW-Dual [1]; [6]) was 0.455.
For O=c1oc2cc(O)ccc2c2ccc(O)cc12, the “NF-kB SEAP reporter activity” value (RAW-Dual [2]; [8]) was 1.26 and the “NF-kB SEAP reporter activity” value (RAW-Dual [2]; [7]) was 1.58.
For CNC(=O)c1ccc(-c2cnc3cnc(-c4ccccc4)cn23)cc1, the “NF-kB SEAP reporter activity” value (RAW-Dual [2]; [8]) was 1.1 and the “NF-kB SEAP reporter activity” value (RAW-Dual [2]; [7]) was 1.37.
For CNC(=O)c1ccc(-c2cnc3cnc(-c4ccccc4)cn23)cc1 (library stock concentration (final ~1000-fold dilution): 10 mM), the “NF-kB SEAP reporter activity” value (RAW-Dual [1]; agonist: LPS (TLR4) 0.1 ug/mL) was 1.54, the “NF-kB SEAP reporter activity” value (RAW-Dual [1]; [4]) was 0.763 and the “NF-kB SEAP reporter activity” value (RAW-Dual [1]; [5]) was 1.22. For the same compound, the “NF-kB SEAP reporter activity” value (RAW-Dual [1]; [6]) was 2.3.
In the case of CC12CCC3c4ccc(O)cc4CC(CCCCCCCCCS(=O)CCCC(F)(F)C(F)(F)F)C3C1CCC2O (configuration not stated) (library stock concentration (final ~1000-fold dilution): 10 mM), the “NF-kB SEAP reporter activity” value (RAW-Dual [1]; agonist: LPS (TLR4) 0.1 ug/mL) is reported as 0.714, the “NF-kB SEAP reporter activity” value (RAW-Dual [1]; [4]) is reported as 0.721 and the “NF-kB SEAP reporter activity” value (RAW-Dual [1]; [5]) is reported as 0.634. The “NF-kB SEAP reporter activity” value (RAW-Dual [1]; [6]) was 0.864.
In the case of CC12CCC3c4ccc(O)cc4CC(CCCCCCCCCS(=O)CCCC(F)(F)C(F)(F)F)C3C1CCC2O (configuration not stated), the “NF-kB SEAP reporter activity” value (RAW-Dual [2]; [8]) is reported as 0.89 and the “NF-kB SEAP reporter activity” value (RAW-Dual [2]; [7]) is reported as 0.904.
For CC#CC(=O)N1CCCC1c1nc(-c2ccc(C(=O)Nc3ccccn3)cc2)c2c(N)nccn12 (configuration not stated) (library stock concentration (final ~1000-fold dilution): 10 mM), the “NF-kB SEAP reporter activity” value (RAW-Dual [1]; agonist: LPS (TLR4) 0.1 ug/mL) was 1.09, the “NF-kB SEAP reporter activity” value (RAW-Dual [1]; [4]) was 0.844 and the “NF-kB SEAP reporter activity” value (RAW-Dual [1]; [5]) was 0.581. The “NF-kB SEAP reporter activity” value (RAW-Dual [1]; [6]) was 0.793.
CC#CC(=O)N1CCCC1c1nc(-c2ccc(C(=O)Nc3ccccn3)cc2)c2c(N)nccn12 (configuration not stated) was tested, and the “NF-kB SEAP reporter activity” value (RAW-Dual [2]; [8]) was 0.862 and the “NF-kB SEAP reporter activity” value (RAW-Dual [2]; [7]) was 0.81.
For COC1OC(COS(=O)(=O)O)C(OC2OC(C(=O)O)C(OC3OC(COS(=O)(=O)O)C(OC4OC(C(=O)O)C(OC5OC(COS(=O)(=O)O)C(O)C(O)C5NS(=O)(=O)O)C(O)C4O)C(OS(=O)(=O)O)C3NS(=O)(=O)O)C(O)C2OS(=O)(=O)O)C(O)C1NS(=O)(=O)O (configuration not stated), the “NF-kB SEAP reporter activity” value (RAW-Dual [2]; library stock concentration (final ~1000-fold dilution): 10 mM water, cytotoxicity flag (confluency mask): not cytotoxic, agonist: Imiquimod (TLR7) […]) was 1.04 and the “NF-kB SEAP reporter activity” value (RAW-Dual [2]; library stock concentration (final ~1000-fold dilution): 10 mM water, cytotoxicity flag (confluency mask): not cytotoxic, agonist: MPLA (TLR4) […]) was 1.06.
For COC1OC(COS(=O)(=O)O)C(OC2OC(C(=O)O)C(OC3OC(COS(=O)(=O)O)C(OC4OC(C(=O)O)C(OC5OC(COS(=O)(=O)O)C(O)C(O)C5NS(=O)(=O)O)C(O)C4O)C(OS(=O)(=O)O)C3NS(=O)(=O)O)C(O)C2OS(=O)(=O)O)C(O)C1NS(=O)(=O)O (configuration not stated) (library stock concentration (final ~1000-fold dilution): 10 mM water), the “NF-kB SEAP reporter activity” value (RAW-Dual [1]; agonist: LPS (TLR4) 0.1 ug/mL) was 1.06, the “NF-kB SEAP reporter activity” value (RAW-Dual [1]; [4]) was 1.3 and the “NF-kB SEAP reporter activity” value (RAW-Dual [1]; [5]) was 1.25. For the same compound, the “NF-kB SEAP reporter activity” value (RAW-Dual [1]; [6]) was 1.04.
